# Measurements taken from PubChem BioAssay (EPA / NIEHS).
# Some compounds were tested as several samples or in several runs, with calls that do not always agree. Calls of active or inactive are those of the source. The calls were made as follows: active = hit-call score of the fitted dose curve at least 0.9, where 1 is the maximum; inactive = score below 0.9.
# Read-out: Monokine induced gamma interferon (MIG), CXCL9 (gene 4283)
# Assay: BSK_BE3C_MIG: BioMAP Diversity Plus: BE3C Assay for Monokine induced gamma interferon (MIG) Biomarker Activity (AID 2283035)
# Settings: primary human bronchial epithelial cells; actives raise or lower the signal
# Method: BSK_BE3C is a cell-based, multiplexed-readout assay that uses bronchial epithelial cell, a human lung primary cell, with measurements taken at 24 hours after chemical dosing in a 96-well plate.BSK_BE3C_MIG is an assay component measured in the BSK_BE3C assay. It measures MIG antibody related to regulation of gene expression using ELISA technology.Data from the assay component BSK_BE3C_MIG was analyzed into 1 assay endpoint. This assay endpoint, BSK_BE3C_MIG, was analyzed with bidirectional fitting relative to DMSO as the negative control and baseline of activity. Using a type of binding reporter, gain or loss-of-signal activity can be used to understand changes in the signaling as they relate to the gene CXCL9. Furthermore, this assay endpoint can be referred to as a primary readout, because this assay has produced multiple assay endpoints where this one serves a signaling function. To generalize the intended target to other relatable targets, this assay endpoint is annotated to the cytokine intended target family, where the subfamily is chemotactic factor.
# The levels of cell surface (or secreted, indicated by the prefix "s") biomarker endpoints were measured by ELISA. Overt cytotoxicity to cells in confluent adherent cultures (all systems other than the BT system) was assessed by measuring total protein levels using sulforhodamine B (SRB) staining in parallel cultures at the time of biomarker measurements, indicated as SRB endpoints. For proliferation assays for adherent cell types, individual cell types are cultured at sub-confluence and relative cell numbers quantified by SRB staining at time points optimized for each system (48 h: 3C and CASM3C systems; 72 h: BT and HDF3CGF systems; 96 h: SAg system). SRB was performed by staining cells with 0.1% SRB after fixation with 10% TCA and reading wells at 560 nm.Viability and proliferation of PBMC (T cells) was quantified by Alamar Blue reduction for the SAg and BT systems. For PBMC viability (referred to as PBMC Cytotoxicity within the assay endpoint names), cells were plated (75,000/well in a 96-well plate) and then chemical samples added for 1 h before addition of activators, SEB and TSST-1 (20 ng/mL final concentration each). Cells were incubated for 90 h. Then, Alamar Blue (20 uL/well) (Invitrogen, Cat DAL1100) was added for 6 h, and the plates were read with a fluorescence microplate reader at 546/580 nm (excitation/emission). For PBMC proliferation, cells were plated and activated as above but incubated for only 16 h prior to addition of Alamar Blue. Plates were read after 6 h.
Compound,outcome,AC50
CC(C)CCCCCOC(=O)CS,inactive,–
c1ccc2c(c1)[nH]c1ccccc12,inactive,–
C=C(C)C(=O)OCCCCCCCCCCCC,inactive,–
CC1(C)CC(O)CC(C)(C)N1[O],inactive,–
CC=C(C)C=CC=C(C)C,inactive,–
COc1ccc(C(=O)/C(Br)=C\C(=O)O)cc1,inactive,28.8 µM (active)
CCN1CN(CC)CN(CC)C1,inactive,–
CCOC(=O)C1=NOC(c2ccccc2)(c2ccccc2)C1,inactive,–
c1ccc2sc(SSN3CCOCC3)nc2c1,inactive,–
CCOC(=O)/C=C\C(=O)OCC,inactive,–
C[N+](C)(C)CCCNS(=O)(=O)C(F)(F)C(F)(F)C(F)(F)C(F)(F)C(F)(F)C(F)(F)C(F)(F)C(F)(F)F,inactive,–
CCc1cccc(C)c1N(C(=O)CS(=O)(=O)O)C(C)COC (stereo not given),inactive,–
CC=C(C)C(C)=O,inactive,–
CCCCCCCCC(CO)CCCCCC (stereo not given),inactive,–
CCC1(C)C(=O)N(Cl)C(=O)N1Cl (stereo not given),inactive,–
Nc1cccc(N)n1,inactive,–
Nc1ccc(C(=O)O)cc1,inactive,–
COc1ccc(C(=O)c2ccccc2)c(O)c1,inactive,–
CC/C=C\CCOC(=O)c1ccccc1O,inactive,–
CC(C)C(=O)OCCc1ccccc1,inactive,–

Compound,outcome,AC50
CC(Cl)COP(=O)(OCC(C)Cl)OCC(C)Cl (stereo not given),inactive,–
Oc1ccc(/C=C/c2cc(O)cc(O)c2)cc1,inactive,–
CCCCCCC=O,inactive,–
CCCCCCOC(=O)CCCCC(=O)OCCCCCC,inactive,–
CC(C)c1cccc(C(C)C)c1N,inactive,–
CCCCCC1=CCCC1=O,inactive,–
O=C(O)C(F)(F)C(F)(F)C(F)(F)C(F)(F)C(=O)O,inactive,–
C=CC(=O)OCCCCCCOC(=O)C=C,–,35.7 µM (active)
C1CNCCN1,inactive,–
Nc1nc(N)nc(-c2ccccc2)n1,inactive,–
CCCCC1C(=O)N(c2ccccc2)N(c2ccccc2)C1=O,inactive,–
CCCC(C)C(=O)OCC (stereo not given),inactive,–
O=C1CCCCCCCCCCC1,inactive,–
C=CC(=O)OCCCCCCCC(C)C,inactive,–
CC(C)[N+](C)(CCOC(=O)C1c2ccccc2Oc2ccccc21)C(C)C,inactive,–
CCOC(=O)C1=NN(c2ccc(Cl)cc2Cl)C(C)(C(=O)OCC)C1 (stereo not given),inactive,–
C=CCCCCCCCCC=O,inactive,–
C=CC(=O)OCC(C)OCC(C)OCC(C)OC(=O)C=C (stereo not given),inactive,–
CCCCCCCO,inactive,–
